Compound activity: PubChem BioAssay, National Center for Advancing Translational Sciences (NCATS)
Sampled rows, rich in hits. Any-hit rate of the full collection: about 2.1%.
aSyn yeast inh – qHTS of alpha-syn Inhibitors | AID 652106, 2013 | hit rate 0.14% among 370,000 | Yeast expressing alpha-synuclein, growth rescue, BacTiter-Glo, 24 h | Potency, µM (series often up to 46.1 µM), hits mostly activators; further: nearly all actives have a fitted effect of over 65% in size
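Galactose-induced alpha-syn yeast (OD600=0.02, raffinose-pregrown) + pinned cpd, 24 hr, 30 deg C; growth by BacTiter-Glo luminescence. Growth restoration scores as activation.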
Abeta yeast res – qHTS for compounds that reverse cellular toxicity of Amyloid beta (A-beta) peptide in yeast: Primary Screen; yeast expressing A-beta42, growth rescue, OD600, 48 h; response scale: 0% DMSO, 100% iron-clioquinol control; Potency, µM (titrated, usually from 46.1 µM), most hits filed as activators; hit rate 0.063% among 410,000; AID 1347071, 2019; further: nearly all actives have a fitted effect of over 55% in size
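Yeast A-beta toxicity model in growth medium with pinned compounds, 48 h at 30 C; growth read as absorbance at 600 nm. Normalized to FeCl3/clioquinol equimolar mix (positive) and DMSO (negative).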
TDP43 rescue – qHTS of TDP-43 Inhibitors. TDP-43 expressing yeast growth rescue, BacTiter-Glo, 24 h. Potency, µM (series often up to 46.1 µM), usual class: activators. hit rate 1.8% among 410,000; further: nearly all actives have a fitted effect of over 50% in size
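Cell-based yeast growth screen: TDP-43 expression induced in galactose, inoculum OD600=0.02 after raffinose pregrowth to mid-log. Read-out BacTiter-Glo luminescence at 24 hr, 30 deg C; inhibition of toxicity seen as signal increase.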
FUS suppressor – qHTS for Suppressors of FUS Proteinopathy: Primary screen using FUS-linked yeast assay. S. cerevisiae FUS-expressing, growth rescue, OD600, 24 h. Potency, µM (series often up to 76.6 µM), actives largely listed as activators. hit rate 0.24% among 390,000. AID 1347120, 2019; further: nearly all actives have a fitted effect of over 55% in size
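Steps: raffinose overnight preculture; dilution to OD 0.005 in 2% galactose minimal medium; compound addition (concentration series); 24hr at 30C, 99% humidity; absorbance read at 600 nm.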
Of the large screens only hits and unclear results are named; the others gave an inactive call; ! = not confirmed by another sample. The call rests on the fitted dose curve; in most records, active means well fitted curve in the direction sought with a large enough effect; inconclusive means small, poorly fitted or top-dose-only effect, or another doubt; inactive means no such curve, though single readings can be large; an effect the other way counts as inactive or inconclusive.

COc1ccc(-c2csc(C(C)(O)c3ccc(F)c(F)c3)n2)cc1OC (stereo unspecified)	TDP43 rescue 22µM
CCCCCCCCN1C(=O)[C@H](CC(=O)NCc2ccc(OC)c(OC)c2)C[C@@]2(C(=O)OCC)CCC=C12	TDP43 rescue 28.2µM, FUS suppressor inconclusive
O=C(c1ccco1)n1nc(NCc2ccccc2)nc1NCc1ccccc1	TDP43 rescue 10µM
Cc1cccc(-c2nc(CCNC(=O)c3ccccc3Br)cs2)c1	TDP43 rescue 12.6µM (no result: aSyn yeast inh)
C[C@H]1[C@@H](OC(=O)Nc2ccc(C#N)cc2)CC[C@@]23CCCN2C(=O)CCC[C@@H]13	none (no result: aSyn yeast inh, Abeta yeast res, TDP43 rescue)
Cc1cc(Nc2ccc(C(C)C)cc2)nc(-n2nc(C)cc2C)n1	TDP43 rescue 20µM, FUS suppressor inconclusive (no result: aSyn yeast inh)
CCCCC(=O)Nc1ncc([N+](=O)[O-])s1	TDP43 rescue 16µM
SCc1nc2ccccc2[nH]1	none (no result: Abeta yeast res, TDP43 rescue, FUS suppressor)
CCCCCCn1c(=O)n2n(c1=O)[C@@H]1CN(S(=O)(=O)c3ccc(C)cc3)C[C@]1(O)[C@@H](OC(=O)NCc1ccc(OC)c(OC)c1)C2	FUS suppressor 22µM
CCOc1nc(NCCO)nc(NCCC2=CCCCC2)n1	none
Cc1ccccc1C(=O)Nc1cccc(NC(=S)NC(=O)c2cccs2)c1	none
O=C(Nc1c(Cl)cc([N+](=O)[O-])cc1Cl)c1cc(Cl)cc(Cl)c1O	none (no result: Abeta yeast res, TDP43 rescue, FUS suppressor)
Cc1ccccc1CSCCNC(=O)COc1ccc(Cl)cc1	TDP43 rescue 11µM
O=C(NCc1ccccc1)c1nc2ccccc2s1	TDP43 rescue 22µM
CCc1ccc(C2=Nn3c(nnc3-c3cccs3)SC2)cc1	TDP43 rescue 11µM
COc1ccc(-c2nc3ccc(NC(=O)CO)cc3c(=O)n2Cc2cccc(Cl)c2)cc1COc1ccc(NC(C)=O)cc1	none (no result: Abeta yeast res, TDP43 rescue, FUS suppressor)
CC(C(=O)Nc1ccccc1Br)c1ccc([N+](=O)[O-])cc1 (stereo unspecified)	none
COc1cc(C(=O)ONC(=O)c2ccc(OC(F)F)cc2)cc(OC)c1OC	Abeta yeast res inconclusive, TDP43 rescue 8.91µM
CCc1ccc(Nc2nc(N)nc(CSc3nc4ccccc4s3)n2)cc1	Abeta yeast res inconclusive, TDP43 rescue 25µM!
COc1cc(OC)c(OC)cc1/C=C1\CC(C)C/C(=C\c2cc(OC)c(OC)cc2OC)C1=O (stereo unspecified)	FUS suppressor 25µM
COc1cccc(-c2cc3nc(-c4ccccc4)cc(N4CCC5(CC4)OCCO5)n3n2)c1	TDP43 rescue 16µM
CC(=O)Nc1ccc2nc(SCc3ccccc3)sc2c1	TDP43 rescue 18µM (no result: aSyn yeast inh)
O=C(Nc1nccs1)c1ccc(COc2ccccc2)o1	none
CCc1ccc2oc(-c3ccc(C)c(NC(=O)COc4ccccc4Cl)c3)nc2c1	none (no result: Abeta yeast res, TDP43 rescue, FUS suppressor)
COc1ccc2c(c1)-c1c(ssc1=S)C(C)(C)N2C(=O)CSC1=NCCS1	TDP43 rescue inconclusive
CCCCNc1nc(N(C)c2ccccc2)nc(-n2ccnc2)n1	TDP43 rescue 14µM
Clc1ccccc1CNc1ncnc2c1c(-c1ccccc1)cn2-c1ccccc1	none (no result: aSyn yeast inh)
CC(C)(C)C(=O)Nc1nnc(COc2ccc(Cl)cc2)s1	Abeta yeast res inconclusive, TDP43 rescue 11.2µM
O=C(O)c1ccc(N/N=C/c2cccc(C(F)(F)F)c2)cc1	TDP43 rescue 13µM
CC(=O)Nc1cccc(C(=O)OCC(=O)c2ccc(S(=O)(=O)N3CCCCC3)cc2)c1	none
O=C(O)CN1C(=O)/C(=C\c2cccc(OCc3ccc(F)cc3)c2)SC1=S	Abeta yeast res 5µM
O=C(Nc1ccc(F)c(Cl)c1)c1cc(C2CCCN(C(=O)C3CC3)C2)on1 (stereo unspecified)	TDP43 rescue 25µM
Cc1ccccc1C(=O)Nc1ccccc1NC(=O)c1ccccc1Br	none
Cc1c2ccncc2cc2c1[nH]c1ccccc12	aSyn yeast inh 10µM
CCOC(=O)c1cccc(Nc2nc(C(=O)OCC)nc3ccccc23)c1	none (no result: aSyn yeast inh)
CC(C)(C)NC(=O)CSc1nc2ccc(Nc3nc(N4CCOCC4)nc(N4CCOCC4)n3)cc2s1	aSyn yeast inh inconclusive, TDP43 rescue 11µM
N#CC(C#N)=C1C(=O)N(CCN2CCCCC2)c2ccccc21	FUS suppressor 22µM
CCc1nnc(SC(CC)C(=O)Nc2cc(C)ccc2C)c2cc3occc3n12 (stereo unspecified)	none (no result: aSyn yeast inh)
Nc1ccc(N=Nc2ccccc2O)c(N)c1	none
CCN(CC)c1ccc(/C=C(\C#N)c2ccccn2)cc1	TDP43 rescue 16µM
CN(CCc1ccccc1)C(=O)c1cc2ccccn2n1	none (no result: aSyn yeast inh, Abeta yeast res, TDP43 rescue)
OC(c1ccccc1)c1nc(-c2cc3ccccc3o2)cs1 (stereo unspecified)	TDP43 rescue 14µM
Cc1ccc2nc(NC(=O)CSc3nccn3Cc3ccccc3)sc2c1	aSyn yeast inh inconclusive, Abeta yeast res inconclusive, TDP43 rescue inconclusive
O=C(NNc1nc2cc3c(cc2s1)OCO3)c1ccccc1	none
Brc1ccc(/C=C2\C=Cc3ccccc32)cc1	none (no result: Abeta yeast res, TDP43 rescue, FUS suppressor)
NNC(=S)Nc1ccc(OC(F)(F)F)cc1	Abeta yeast res 11µM
CCCC1CCC2(CCCN2CCOC(=O)Nc2ccc(F)cc2)CC1 (stereo unspecified)	none (no result: aSyn yeast inh, Abeta yeast res, TDP43 rescue)
Cn1c2ccccc2c2ncn(CCC3=CCCCC3)c(=O)c21	TDP43 rescue 13µM
CC(C)CC(=O)Nc1ncc([N+](=O)[O-])s1	aSyn yeast inh inconclusive
CCc1cccc2c(C(C)c3ccccc3O)c[nH]c12 (stereo unspecified)	none (no result: aSyn yeast inh, Abeta yeast res, TDP43 rescue)
Cc1csc(NC(=O)C(Cc2ccccc2)n2cccc2)n1 (stereo unspecified)	Abeta yeast res inconclusive, TDP43 rescue 13µM
O=C(NN=C(Cc1ccccc1)Cc1ccccc1)c1ccccc1O	none
Cc1cccc(Nc2nc(NCc3ccco3)nc(N)c2[N+](=O)[O-])c1	none
COc1cc(/C=C/c2ccc3cccc(O)c3n2)cc(OC)c1OC	none
CCOC(=O)Cc1csc(NC(=O)c2ccc(NC(C)=O)cc2)n1	none
O=C(OC(c1ccccc1)c1nccc2ccccc12)c1cc([N+](=O)[O-])cc([N+](=O)[O-])c1 (stereo unspecified)	TDP43 rescue 6.31µM (no result: FUS suppressor)
O=C(Cc1ccc(-c2ccccc2)cc1)Nc1ccccn1	TDP43 rescue 14µM
COc1ccc(Nc2ccccc2NC(=O)c2ccccc2Br)cc1	TDP43 rescue 16µM
Cc1ccc(N2C(=O)c3ccccc3C2Nc2ccc(S(=O)(=O)N3CCCCC3)cc2)nc1 (stereo unspecified)	TDP43 rescue inconclusive, FUS suppressor 35µM
C=C(C)c1cccc(C(C)(C)NC(=O)Nc2ccc(C)cn2)c1	TDP43 rescue 13µM (no result: FUS suppressor)
Cc1ccc(C(=O)NCC(c2cccnc2)N2CCc3ccccc3C2)cc1C (stereo unspecified)	none (no result: aSyn yeast inh)
